Counter-ions that a name gives are not always drawn.
Experiments:
HCC1937 = test: relative cell viability, compound + erastin, vs DMSO (fraction of DMSO control); higher = less growth inhibition; settings: 72 h
MDA-MB-231 = test: as above; settings: 72 h
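Also: viability read by CCK-8 kit in 96-well plates, part of a combination screen pairing lipid-metabolism-targeting compounds with erastin.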

SMILES | relative cell viability (HCC1937) | relative cell viability (MDA-MB-231)
CC[C@H](C)C(=O)O[C@H]1C[C@H](O)C=C2C=C[C@H](C)[C@H](CC[C@@H](O)C[C@@H](O)CC(=O)O)[C@H]21 [Pravastatin sodium] + CCOc1ccccc1-n1c(C(C)N2CCN(C(=O)COc3ccc(Cl)cc3)CC2)nc2ccccc2c1=O [erastin] | 0.909 | 1.05
C[C@@H]1O[C@@H](O[C@H]2[C@H](Oc3cc(O)c4c(c3)O[C@H](c3ccc(O)cc3)CC4=O)O[C@H](CO)[C@@H](O)[C@@H]2O)[C@H](O)[C@H](O)[C@H]1O [Naringin] + CCOc1ccccc1-n1c(C(C)N2CCN(C(=O)COc3ccc(Cl)cc3)CC2)nc2ccccc2c1=O [erastin] | 0.902 | 0.632
CCC(C)(Oc1ccc(C2(c3ccc(OC(C)(CC)C(=O)O)cc3)CCCCC2)cc1)C(=O)O (stereo not given) [Clinofibrate] + CCOc1ccccc1-n1c(C(C)N2CCN(C(=O)COc3ccc(Cl)cc3)CC2)nc2ccccc2c1=O [erastin] | 0.544 | 0.325
CN1CCN(c2ccc(/C=C(\C#N)c3ccccc3Br)cc2)CC1 [DG172 (dihydrochloride)] + CCOc1ccccc1-n1c(C(C)N2CCN(C(=O)COc3ccc(Cl)cc3)CC2)nc2ccccc2c1=O [erastin] | 0.672 | 0.608
CCc1c(-c2ccccc2)c(-c2ccccc2)nn1-c1ccccc1-c1cccc(OCC(=O)O)c1 + CCOc1ccccc1-n1c(C(C)N2CCN(C(=O)COc3ccc(Cl)cc3)CC2)nc2ccccc2c1=O [erastin] | 0.84 | 0.861
